# Assay results published in PubChem BioAssay (EPA / NIEHS).
# Values joined by “and” are separate entries in the source; they are usually repeats but may differ in a detail not shown here. Equal values may be shown once. Inconclusive results are not listed. A structure can be active in one record and inactive in another. Active and inactive are the calls of the source. How the source made its calls: active means hit-call score of the fitted dose curve at least 0.9, where 1 is the maximum; inconclusive means response in the unintended direction; inactive means score below 0.9.
# Biological target: Cellular tumor antigen p53 (Homo sapiens) (UniProt P04637)
# Test: TOX21_p53_BLA_p2_ratio: Tox21 HCT-116 p53 Agonism Beta-lactamase Assay, Ratio, Phase 2 (AID 2283592)
# Excerpt: TOX21_p53_BLA_p2 is a cell-based, single-readout assay that uses HCT116, a human intestinal cell line, […] in a 1536-well plate.TOX21_p53_BLA_p2_ratio is an assay readout measuring reporter gene via receptor activity and designed using inducible reporter (beta lactamase induction) detected with GAL4 b-lactamase reporter gene. The signal is derived from the ratio of cleaved (ch2) to uncleaved (ch1) reporter gene substrate used as the measure of target activity.Data from the assay component TOX21_p53_BLA_p2_ratio was analyzed into 1 assay endpoint. This assay endpoint, TOX21_p53_BLA_p2_ratio, was analyzed in the positive analysis fitting direction relative to DMSO as the negative control and baseline of activity. Using a type of inducible reporter, gain-of-signal activity can be used to understand changes in the reporter gene as they relate to the gene TP53. Furthermore, this assay endpoint can be referred to as a primary readout, because this assay has produced multiple assay endpoints and this ratio serves a reporter gene function to understand target activity. To generalize the intended target to other relatable targets, this assay endpoint is annotated to the DNA binding intended target family, where the subfamily is tumor suppressor.
# Thawing Method: Place 14 mL of pre-warmed thaw medium into a 15 mL of conical tub. Remove the vial of cells to be thawed from liquid nitrogen and thaw rapidly by placing at 37C in a water bath with gentle agitation for 1-2 minutes. Decontaminate the vial by wiping with 70% ethanol before opening in a biological safety cabinet. Transfer the vial contents drop-wise into 14 mL of thaw medium in a sterile 15-mL conical tub. Centrifuge cells at 900 rpm for 4 minutes and resuspend in thaw medium. Transfer contents to the T75 tissue culture flask containing Thaw Medium and place flask in a humidified 37C/5% CO2 incubator. Switch to growth medium at first passage.Propagation Method: Aspirate medium, rinse once in DPBS, add 0.25% Trypsin/EDTA and swirl to coat the cell evenly. Add an equal volume of Growth Medium to inactivate Trypsin after 2-3 minutes incubation at 37C. Centrifuge cells at 900 rpm for 4 minutes and resuspend in growth medium. Cell should be passage or fed at least twice a week.Assay Protocol: Harvest cells from culture in growth medium and resuspend in assay medium. 2.2 Dispense 4000 cells/5 uL/well into 1536-well black/clear bottom plates using a Multidrop dispenser. After the cells were incubated at 37C for 5 hours, 23 nL of compounds dissolved in DMSO were transferred to the assay plate by a PinTool resulting in a 217-fold dilution. Incubate the plates for 16 hours at 37C, 5% CO2. Add 1 uL of 6X LiveBLAzer FRET B/G (CCF4-AM) Substrate Mixture to each well using a BioRAPTR dispenser and incubate the plates at room temperature for 2 hours. Measure fluorescence intensity at 460 and 530 nm emission and 405 nm excitation by an Envision detector. Data is expressed as the ratio of 460nm/530nm emissions. Add 4 uL of Cell-titer Glo to each well using BioRAPTR and incubate the plates at room temperature for 2 hours. Measure fluorescence intensity by a VewLux plate reader.
# Sequence of Cellular tumor antigen p53 (Homo sapiens) (P04637 whole entry, looked up): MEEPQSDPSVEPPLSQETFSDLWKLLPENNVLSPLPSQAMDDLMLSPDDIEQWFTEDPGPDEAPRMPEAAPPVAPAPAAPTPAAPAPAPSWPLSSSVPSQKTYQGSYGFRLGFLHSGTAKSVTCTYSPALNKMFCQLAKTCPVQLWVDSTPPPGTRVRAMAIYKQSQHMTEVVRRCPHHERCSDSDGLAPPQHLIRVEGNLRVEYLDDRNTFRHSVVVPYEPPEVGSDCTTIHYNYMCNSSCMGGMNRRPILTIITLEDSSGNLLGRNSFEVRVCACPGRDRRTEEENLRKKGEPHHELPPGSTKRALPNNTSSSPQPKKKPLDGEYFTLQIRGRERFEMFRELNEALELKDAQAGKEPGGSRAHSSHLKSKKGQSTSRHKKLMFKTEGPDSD
Compound,outcome,AC50
COC(=O)C1CCC(C(=O)OC)CC1 (configuration not stated),inactive,
CCC(=O)OCCc1ccccc1,inactive,
C#C[C@]1(O)CC[C@H]2[C@@H]3CCc4cc(OC)ccc4[C@H]3CC[C@@]21C,inactive,
C(=C(c1ccccc1)c1ccccc1)c1ccccc1,inactive,
Nc1ccc([N+](=O)[O-])cc1O,inactive,
Nc1cc(Cl)c(N)c(Cl)c1,inactive,
CCCCCC=O,inactive,
O=C(OCCOCCOCCOC(=O)c1ccccc1)c1ccccc1,inactive,
Cc1cc(C)cc(O)c1,inactive,
CCCCOc1ccc(N)cc1,inactive,
CCN(CC)c1ccc2c(C)cc(=O)oc2c1,,36.8 µM (active) and 44.9 µM (active)
Oc1ccc(Nc2ccccc2)cc1,inactive,
C1COCCN1,inactive,
CCCCNc1ccccc1,inactive,
CCc1ccc(C(c2ccc(CC)cc2)C(Cl)Cl)cc1,inactive,
CCCCCCCCCCCCCCCC[N+](C)(C)Cc1ccccc1,inactive,64.7 µM (active)
CN(C)Cc1ccccc1O,inactive,
O=S(=O)(O)c1ccc2ccccc2c1,inactive,
Nc1ccc(S(=O)(=O)Nc2nccs2)cc1,inactive,
CCCCCCOC(=O)c1ccccc1,inactive,
Cc1ccc(S(=O)(=O)NCl)cc1,inactive,
CC/C=C\CCOC(=O)c1ccccc1,inactive,
CCCCCCOC(=O)c1ccccc1O,inactive,
OC[C@@H](O)[C@@H](O)[C@H](O)[C@@H](O)CO,inactive,
CNC(=S)NC,inactive,
O=C(C=Cc1ccccc1)OCC=Cc1ccccc1,inactive,
